# Compound activity deposited in PubChem BioAssay by Center for Chemical Genomics, University of Michigan.
# Dicer processing – inhibitors of Dicer pre-microRNA processing, primary screen, biochemical, cat-ELCCA, chemiluminescence. Endoribonuclease Dicer (Homo sapiens), Q9UPY3. cat-ELCCA pre-miR-21 Dicer processing; stronger effect = higher value. z-score at 25 µM. actives 6% (n = 47,000); in the data active = z-score above about 3, passing the limit was not always enough;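 note: plate controls were vehicle for no effect and no enzyme for full effect; higher signal means more uncleaved substrate so more Dicer inhibition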
# An asterisk follows results filed as active. Shown is part of a subset that was picked to be rich in hits.
SMILES,Dicer processing
Cc1coc2c(Cl)cc(Cl)cc2c1=O,-0.01
Cc1ccc(C(C)C)c(OCCN2C(=O)C(=O)c3cc(C)ccc32)c1,-0.65
Cc1cc(C)n(CC(=O)Nc2ccc(C(C)C)cc2)c(=O)c1C#N,-0.85
Cc1cc(C)cc(Oc2coc3cc(OC(C)C(=O)OCC(C)C)ccc3c2=O)c1 (stereo not drawn),3.61*
CC(C)(C)c1ccc(-c2cc3nc(-c4ccccc4)cc(=O)n3[nH]2)cc1,-3
CCOC(=O)[C@@H](N)Cc1ccccc1,-0.77
COc1ccccc1Nc1nc(N)nc(CN2CCCCC2)n1,5.28*
O=Nc1c2cc(-c3cccc(OC(F)(F)F)c3)[nH]nc-2c2ccccc12,0
Cn1cccc1CNCCc1ccc(S(N)(=O)=O)cc1,2.31
COc1ccccc1C1/C(=C(\O)c2ccccc2)C(=O)C(=O)N1Cc1cccnc1 (stereo not drawn),-2.4
CN(CCOC(=O)Nc1ccccc1)c1cc(C(F)(F)F)nc2ccccc12,0.11
CC(=O)OC1CCC2(C)C(=CCC3C2CCC2(C)/C(=N/NC(N)=O)CCC32)C1 (stereo not drawn),-1.78
Cc1cccc(NC(=S)N/N=C\c2cccc3ccccc23)c1C,-0.02
N#CCCn1nc(-c2ccccc2)cc1NC(=O)NC(=O)c1c(F)cccc1Cl,1.39
CSc1ccc(CN2CCN(S(=O)(=O)c3ccc(Cl)cc3)CC2)cc1,3.45*
Oc1ccccc1-c1nc(/C=C/c2ccccc2)no1,1.18
O=c1c(N2CCOCC2)nnc2sc3ccccc3n12,4.29*
CC(CC(=O)O)CC(=O)NCc1ccc(Cl)cc1 (stereo not drawn),3.27*
CN1CCN(C2Cc3ccccc3Sc3ccc(Cl)cc32)CC1 (stereo not drawn),-0.53
C=CCn1c2ccccc2c2nnc(SCC(=O)Nc3ncc([N+](=O)[O-])s3)nc21,0.77
CCOCCOC(=O)C1=C(C)NC2=C(C(=O)CCC2)C1c1ccc(C)cc1 (stereo not drawn),0.1
N#Cc1c(N2CCOCC2)nnc(-c2ccccc2)c1-c1ccccc1,1.49
O=C(ON=C(c1ccccc1)c1ccccc1)c1ccc(CSc2ccc(C(F)(F)F)cn2)o1,0.33
O=S(=O)(NCc1ccccn1)c1cccc2ccccc12,-0.32
CNC(=S)NNc1cc(C)c2c(C)nn(C)c2n1,0.07
SMILES,Dicer processing
Cc1ccc(-c2nn3c(C)nnc3s2)cc1NC(=O)C(C)(C)C,2.94
Cc1cc(C(F)(F)F)n2nc(C(C)C)cc2n1,-0.62
O=C1CC(c2ccccc2)Cc2nc(NCc3ccco3)ncc21 (stereo not drawn),3.94*
Cc1cccc(C)c1NC(=O)C(C)N (stereo not drawn),0.84
CCOC(=O)C1=C(C)Nc2nnnn2C1c1ccccc1Cl (stereo not drawn),0.19
O=C(O)CCCNc1nc(Cl)nc(N2CCCCC2)n1,5.65*
CN1[C@@H]2CC[C@@H]1CC(OC(=O)C(CO)c1ccccc1)C2 (stereo partly drawn),0.89
CS(=O)(=O)/C(C#N)=C/c1c(-c2ccccc2)nc2n1CCS2,1.54
CC1=C2CCC(C)CC23C2C(=O)N(Cc4ccc(Cl)cc4)C(=O)C2C1C1C(=O)N(Cc2ccc(Cl)cc2)C(=O)C13 (stereo not drawn),0.45
Cc1nc(-c2ccc(C(F)(F)F)cc2)sc1Br,17.9*
C=CCOC(=O)C1=C(C)Nc2nc3ccccc3n2C1c1ccc(OC)c(OC)c1 (stereo not drawn),-0.55
Cc1ccccc1C(Nc1ccccn1)c1ccc2cccnc2c1O (stereo not drawn),5.68*
O=c1[nH]c2ccc(S(=O)(=O)NCCc3ccc(F)cc3)cc2[nH]1,1.93
CC(C)(C)c1nnc(-c2cccc(NS(=O)(=O)c3ccc(-c4ccno4)s3)c2)o1,-0.16
O=C(Nc1nc2c(ccc3ccccc32)s1)c1ccco1,5.7*
CCn1c(NCc2cc(Br)ccc2O)nc2ccccc21,1.6
Cc1ccc(C(=O)CSc2nc3nc(C)cc(C)n3n2)cc1,-1
Cn1c2c(c(=O)n(C)c1=O)CN(C1CCN(Cc3ccccc3)CC1)CN2,-0.19
O=C1NC2(CCCCCC2)C(=O)N1CCS(=O)(=O)Oc1ccc(Cl)cc1,-0.08
Cc1c(-c2ccccc2)sc2nc[nH]c(=O)c12,-0.94
O=C1CNC(=S)N1CCc1ccccc1,0.18
Cc1nc2ccccn2c1-c1csc(Nc2ccc(Cl)cc2)n1,7.06*
COc1cccc(C2Nc3ccccc3NC3=C2C(=O)CC(c2ccc(OC)c(OC)c2)C3)c1 (stereo not drawn),-0.54
O=c1c2cnn(-c3ccccc3)c2nnn1/N=C/c1ccc(OCc2ccccc2)cc1,-1.07
CCCCCCCCSc1nnc(N)s1,2.96
SMILES,Dicer processing
COc1ccccc1C(=O)NNc1cc(C(F)(F)F)ccn1,-0.23
COC(OC)c1ccc(C#N)c(SCc2ccc(Cl)cc2)n1,-0.65
CC(C)Cc1nc(SCC(=O)c2ccccc2)n[nH]1,-0.18
COc1ccc(-c2noc(COc3ccc(C)cc3C)n2)cc1,0.79
CCOc1nc(C)ccc1-c1noc(-c2ccc(F)cc2)n1,0.37
Nc1ncnc2nc(SCc3ccc4nsnc4c3)[nH]c12,-1.99
Nc1ccc(Cc2nc3ccc(C(=O)O)cc3[nH]2)cc1,1.72
